Screening results: PubChem BioAssay, National Center for Advancing Translational Sciences (NCATS)
LMNA splice mod: modulators of lamin A splicing. HeLa LMNA splicing GFP/RFP minigene ratio, 48 h. Potency, µM (titrated, usually from 46.1 µM), for inactives: top-dose ratio change, negative = inhibition, hits mostly inhibitors. 200,000 tested, 0.01% active; active = well fitted inhibition curve with a large enough effect in the signal ratio, with a control signal flat, not every such curve was filed as active; inconclusive = small, poorly fitted or top-dose-only effect, or effect the other way, or a change in a side signal; the % refers to the signal ratio; also: % is scaled to controls: 0 for no effect and ±100 for the full control effect
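S3 HeLa cells stably expressing lamin A-EGFP splicing minigene plus DsRed2, 600 cells/well, 48 h compound exposure at 37C. Laser-scanning cytometry; analysed as GFP (500-530 nm)/RFP (575-640 nm) total intensity ratio; 0.5% DMSO vehicle.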
HTT ATP protect: cytoprotection in Huntington HTT-Q103 PC12 cell model | PC12 HTT-Q103 induced, cytoprotection, ATP luminescence, 40 h | Potency, µM (top dose mostly 56.4 µM), for inactives: cytoprotection (ATP increase), most hits filed as activators | 230,000 tested, 0.14% active; also: % of control where 0% means no effect; nearly all actives have a fitted effect of over 45% in size
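Rat PC12, Q103 Htt exon1-GFP fusion, ecdysone promoter; tebufenozide inducer 100 nM final; compound titration; qHTS, 1500 cells/well; ATPlite luminescent read.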
HPGD inh: blocks human HPGD enzyme activity; P15428; 150,000 tested, 4.3% active; Potency, µM, for the others: at the highest dose activity change, negative = inhibition, usual class: inhibitors; AID 894; purified HPGD, NADH fluorescence kinetic, PGE2 substrate; active = well fitted inhibition curve with a large enough effect, not every such curve was filed as active; inconclusive = small, poorly fitted or top-dose-only effect, or another doubt; inactive = no such curve, though single readings can be large or run the other way; also: % is scaled to controls: 0 for no effect and ±100 for the full control effect
Target sequence (P15428 whole entry, looked up): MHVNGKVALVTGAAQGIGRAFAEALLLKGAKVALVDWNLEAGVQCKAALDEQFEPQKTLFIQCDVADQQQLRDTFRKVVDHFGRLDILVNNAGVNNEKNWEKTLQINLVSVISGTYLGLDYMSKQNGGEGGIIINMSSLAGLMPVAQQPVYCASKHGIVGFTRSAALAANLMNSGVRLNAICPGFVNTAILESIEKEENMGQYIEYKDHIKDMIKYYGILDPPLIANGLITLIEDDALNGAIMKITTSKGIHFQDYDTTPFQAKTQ
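NADH formation kinetics: reaction with 30 uM PGE2 and 1 mM NAD+ (final), 20 nM enzyme, Tris-HCl pH 8 with Tween 20, after 15 min compound preincubation at room temperature. Fluorescence change, last versus first of five reads.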
HTT aggregate: inhibitors of mutant huntingtin aggregate formation in PC12 cells | PC12 HttQ103-GFP aggregates, Acumen cytometry, 40 h | 220,000 tested, 1.1% active | Potency, µM (top dose mostly 46.1 µM), for the others: at the top dose activity change, negative = inhibition, actives largely listed as inhibitors; also: % is scaled to controls: 0 for no effect and ±100 for the full control effect; nearly all actives have a fitted effect of over 60% in size
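PC12 cells with ecdysone-inducible HTT exon1 Q103-GFP, induced by 100 nM tebufenozide, given compounds in a concentration series. GFP aggregates (1–25 um, 6 SD above background) counted in lysates by laser-scanning cytometry, 488 nm excitation.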
ALDH1A1 inh: ALDH1A1 (human) enzyme inhibition; P00352; Purified ALDH1A1, NADH fluorescence, propionaldehyde substrate; Potency, µM (series often up to 75.3 µM), for the others: at the top dose activity, negative = inhibition, most hits filed as inhibitors; 220,000 tested, 7.3% active; AID 1030; active = well fitted inhibition curve with a large enough effect, not every such curve was filed as active; inconclusive = small, poorly fitted or top-dose-only effect, or another doubt; inactive = no such curve, though single readings can be large or run the other way;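 also: plate controls were no enzyme wells and a reference inhibitor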
Target sequence (P00352 whole entry, looked up): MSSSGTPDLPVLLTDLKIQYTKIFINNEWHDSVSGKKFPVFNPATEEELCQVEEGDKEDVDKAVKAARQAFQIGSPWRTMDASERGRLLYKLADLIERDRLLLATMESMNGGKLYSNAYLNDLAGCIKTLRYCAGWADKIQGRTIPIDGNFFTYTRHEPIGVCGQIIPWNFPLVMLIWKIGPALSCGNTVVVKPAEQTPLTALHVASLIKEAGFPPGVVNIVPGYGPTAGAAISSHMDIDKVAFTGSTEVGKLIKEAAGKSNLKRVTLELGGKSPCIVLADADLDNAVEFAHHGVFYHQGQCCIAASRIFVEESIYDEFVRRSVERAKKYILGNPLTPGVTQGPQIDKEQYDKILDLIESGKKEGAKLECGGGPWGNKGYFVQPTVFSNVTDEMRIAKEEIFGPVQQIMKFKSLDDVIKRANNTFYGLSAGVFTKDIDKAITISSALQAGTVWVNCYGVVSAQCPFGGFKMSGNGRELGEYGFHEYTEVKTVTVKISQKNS
Luc counter: blocks Kinase-Glo luciferase, a counter-screen artifact. Q27757. Kinase-Glo luciferase, ATP luminescence, 8 min. Potency, µM (series often up to 38.3 µM), for inactives: at the top dose activity change, negative = inhibition, actives largely listed as inhibitors. 200,000 tested, 0.28% active. AID 1379; also: % is scaled to controls: 0 for no effect and ±100 for the full control effect; nearly all actives have a fitted effect of over 60% in size
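Light output from Kinase-Glo luciferase with luciferin and 10 uM ATP in 50 mM imidazole pH 7.2, KCl, MgCl2, Tween 20, BSA; compound pin-delivered, 8-min ambient incubation, then luminescence read.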
* marks the source's active call; other numbers are inactive results; u = inconclusive; x = not tested or not shown; [ ] = remark or other dose. Only some compounds are listed: those with a hit (about 9% of all), similar ones and a draw of the others. Unless noted, calls follow the shape of the dose curve; as a rule, active = well fitted curve in the direction sought with a large enough effect; inconclusive = small, poorly fitted or top-dose-only effect, or another doubt; inactive = no such curve, though single readings can be large; an effect the other way counts as inactive or inconclusive. Potency is read from the fitted curve at half-maximal effect.

SMILES	LMNA splice mod	HTT ATP protect	HPGD inh	HTT aggregate	ALDH1A1 inh	Luc counter
COc1ccc(CNC(=O)CN(Cc2ccccc2)C(=O)c2csnn2)cc1	9%	-9%	-6%	25%	u	0%
COc1ccc(N(C(=O)C(C)C)S(=O)(=O)c2ccc(Cl)cc2)cc1	-6%	-21%	-13%	-27%	u	-6%
CN(C)c1ccc(-n2cccc2)cc1	x	u	x	-2%[9.22 µM]	x	x
CCc1ccc2[nH]c(=O)c(CN(Cc3ccccc3OC)Cc3nnnn3Cc3ccco3)cc2c1	u	-3%[10 µM]	-15%	u	25µM*	0%
O=C(O)Cn1nnnc1SCC(=O)Nc1ccc(OC(F)(F)F)cc1	18%	-28%	x	9%	0%	x
CSc1nc2sc3c(c2c(=O)n1C)CCC(C)C3 (centres undefined)	8%	-31%	-11%	-12%	25µM*	-5%
O=C(CCl)Nc1ccccc1Sc1ccc(Cl)cc1	u	-3%	-11%	-9%	4µM*	-1%
COc1ccc(S(=O)(=O)Nc2ccc(N3CCOCC3)cc2)cc1Br	-23%	11%	-3%	5%	u	-1%
O=C(CSc1nc2[nH]ncc2c(=O)n1-c1ccccc1Br)NCc1ccco1	19%	10%	-15%	14%	13µM*	-1%
O=C(c1ccc(-n2cnnn2)cc1)N1CCCCC1	3%	27%[10 µM]	16µM*	7%	u	2%
S=C(NNc1cccc(Cl)c1)NC1CCCCC1	u	0%	x	-7%	25µM*	-1%
O=C(COc1cccc2c1CCN(Cc1ccccc1)C2=O)NCc1ccco1	-1%	-27%[10 µM]	-17%	-4%	20µM*	8%
CCN(CC)S(=O)(=O)c1ccc(C(=O)Nc2nnc(NC(=S)Nc3ccccc3)s2)cc1	x	28%[10 µM]	x	9%[9.22 µM]	x	x
Cc1cccc(N2CCN(C(=O)C3CCN(S(=O)(=O)c4c(C)noc4/C=C/c4ccccc4F)CC3)CC2)c1C	-9%[46 µM]	x	x	x	x	x
COc1ccccc1NCC(=O)N/N=C/c1sccc1C	x	-1%	x	10%	u	1%
Cc1occc1C(=O)NC(C)C(C)(C)C (centres undefined)	-5%	0%	32µM*	21%	1%	-4%
O=C(CCC1CCCN(Cc2ccc3c(c2)OCCO3)C1)NCc1ccccc1F (centres undefined)	x	6%[10 µM]	x	4%[9.22 µM]	x	x
CC1CC(=O)c2cnc(NCC3CCCO3)nc2C1 (centres undefined)	-5%	-9%[10 µM]	-28%	-1%	u	4%
COc1cccc(C2c3[nH]c4ccccc4c3CCN2Cc2cnn(C)c2)c1 (centres undefined)	x	30%[10 µM]	x	5%[9.22 µM]	x	x
CC1=NN2C(=N)/C(=C\c3ccc(SCc4ccccc4)o3)C(=O)N=C2S1	11%	-26%	-22%	5%	-16%	-1%
Cc1ccc(-c2n[nH]c(=S)n2/N=C/c2ccc(C)o2)cc1	-3%	-10%[10 µM]	13µM*	4%	u	2%
COc1ccc(N(CC(=O)NCCSCc2ccco2)S(=O)(=O)c2ccc(C)cc2)cc1	4%[46 µM]	5%[10 µM]	x	20%[9.22 µM]	20µM*	2%
CCOC(=O)Cn1nc(C)n(-c2ccc(Cl)cc2)c1=O	-10%[46 µM]	11%[10 µM]	x	11%	7%	2%
O=C(CSCc1ccc(C(=O)O)cc1)Nc1ccc2ccccc2c1	x	x	x	40µM*	x	x
COc1ccc(C(=O)CCNc2ccc(C)c(Cl)c2)cc1	-5%	12%[10 µM]	0%	6%	3.2µM*	2%
SMILES	LMNA splice mod	HTT ATP protect	HPGD inh	HTT aggregate	ALDH1A1 inh	Luc counter
O=C(O)c1ccc(C(=O)O)cc1	x	u	-3%	x	2%	x
CCCCOC(=O)C1CN(c2ccccc2)N=C1C(=O)OCC (centres undefined)	-14%	18%[10 µM]	u	6%	-2%	8%
CCN1C(=O)CSc2ccc(C(=O)NCc3ccco3)cc21	6%	-11%[0.074 µM]	-1%	20%	13µM*	10%
COC(=O)CCn1c(C)cc(C(=O)COc2ccccc2C(N)=O)c1C	-13%[46 µM]	-116%	x	u	7%	-3%
C[Si](C)(C)Cl	x	-4%	-6%	x	22µM*	x
COc1ccc(N(CC(=O)Nc2cccnc2)S(C)(=O)=O)cc1	-3%[46 µM]	11%[10 µM]	x	-1%[9.22 µM]	1%	-3%
COc1ccc(C(=O)NCc2nnc(SCC(=O)N3CCc4ccccc43)n2CCc2ccccc2)cc1	-4%	31%[10 µM]	-7%	-10%	0.63µM*	1%
CC(C)(CC(=O)N1CCN(c2ccc(Cl)cc2)CC1)CC1=NS(=O)(=O)c2ccccc2N1	16%	-46%	-5%	11µM*	-19%	-4%
CC(=O)n1nc(-c2ccco2)nc1N	1%	u	1%	3%	16%	-1%
COc1ccc(C(=O)CSc2n[nH]c(-c3ccco3)n2)cc1	23%	-7%	3.5µM*	12%[9.22 µM]	-6%	-1%
CC(=O)C(C(C)=O)c1c(Cl)c(O)c(O)c2c(C(=O)c3ccccc3)coc12	u	-22%	3.2µM*	u	7%	-5%
COc1ccc(C2c3c(oc4ccc(F)cc4c3=O)C(=O)N2CCN2CCOCC2)cc1OC (centres undefined)	x	-7%	x	x	x	x
COc1cc(C(Nc2ccc(S(=O)(=O)N3CCC(C)CC3)cc2)C(=O)NCC2CCCO2)cc(OC)c1OC (centres undefined)	-2%	x	-11%	6%	3.5µM*	0%
CCOC(=O)C(C)CC(C)C(=O)N1CCOCCOCCN(C(=O)C(C)CC(C)C(=O)OCC)CCOCC1 (centres undefined)	2%	10%	-4%	7%	-5%	2%
Cc1ccc(-n2cc(CN3CCN(c4ccccn4)CC3)c(-c3ccc(F)cc3)n2)cc1	x	-22%	x	-12%	2%	6%
CC(C)C(=O)NS(=O)(=O)c1ccc(N)cc1	2%	18%	-1%	19%	u	-3%
CCOC(=O)c1sc(N/N=C/c2ccccc2)nc1C	u	34%[10 µM]	14µM*	2%	8.9µM*	-3%
NC(=O)c1ccsc1NC(=O)C1CCCN1S(=O)(=O)c1ccc(Cl)cc1 (centres undefined)	-15%	-22%[0.074 µM]	u	14%	u	-1%
CCCCCCN1C=C/C(=C\C=C(C#N)C#N)c2ccccc21	0%	22%[1.9 µM]	-3%	u	8%	u
Clc1nc2nc3n(c2nc1Cl)CCC3	x	-3%[10 µM]	x	-19%[9.22 µM]	x	x
O=C(Oc1ccc(N(Cc2cccs2)C2=NS(=O)(=O)c3ccccc32)cc1)c1ccco1	-7%	3%[1.9 µM]	-23%	-24%	28µM*	4%
CN(C)C(=O)CSc1nnc2sc3ccccc3n12	0%	2%	-11%	-14%	-7%	0%
CCCCN(C)S(=O)(=O)c1ccc(C(=O)Nc2nnc(C3=COCCO3)o2)cc1	-4%[9.22 µM]	-22%	x	u	2%	3%
